The list is not random: actives were taken first. Their share in the collection is about 3.6%.
PHOSPHO1 inh: PubChem AID 1565; Phosphoethanolamine/phosphocholine phosphatase (Homo sapiens), Q8TCT1; recombinant PHOSPHO1, absorbance phosphatase assay; 290,000 tested, 1.1% active; inhibition, % at 13.3 µM; in the data active means inhibition above about 60%
APOBEC3A inh: APOBEC3A ssDNA deaminase inhibitors, primary screen, selectivity assay for APOBEC3G inhibitor project, biochemical, FAM/TAMRA oligo cleavage fluorescence | recombinant A3A, FAM/TAMRA ssDNA deamination fluorescence | inhibition, % at 20 µM | 330,000 tested, 0.41% active | AID 493011, 2011;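 active means at least 40% inhibition at 20 µM here, with at most 30% in a related deaminase screen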
Target sequence (P31941 whole entry, looked up): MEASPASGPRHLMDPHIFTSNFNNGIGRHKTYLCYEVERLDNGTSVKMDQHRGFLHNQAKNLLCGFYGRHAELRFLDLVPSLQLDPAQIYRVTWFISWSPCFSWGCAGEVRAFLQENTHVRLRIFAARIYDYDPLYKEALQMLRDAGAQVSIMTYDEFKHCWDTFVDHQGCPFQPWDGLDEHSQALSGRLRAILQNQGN
esBAF inh: Bmi1 luciferase reporter increase in mESCs, primary screen, esBAF inhibitor project, mouse ES cells, Bmi1 luciferase knock-in, single point | 24 h; 100% = twice the neutral-well signal | reporter increase, % at 12.5 µM | 350,000 tested, 2% active; in the data active means activation above about 40%; inconclusive means no clear call, values can overlap the other calls;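 further: a rise in the Bmi1 reporter signal indicates esBAF inhibition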
MITF act: activators of MITF-driven TRPM1 promoter reporter, primary screen, cell-based, SK-MEL-5, luciferase, single point; SK-MEL-5 TRPM1-promoter luciferase, 24 h; % of positive control, neutral wells = 0; activation, % at 12.5 µM; 300,000 tested, 0.75% active; AID 588334, 2011;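 active means mean activation of at least 80% with every replicate also reaching 80%; inconclusive means mean reaches 80% but some replicate falls short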
APOBEC3G inh: APOBEC3G DNA deaminase inhibitors, primary screen, biochemical, fluorescence, single-stranded DNA substrate, uHTS; DNA dC->dU-editing enzyme APOBEC-3G (Homo sapiens), Q9HC16; recombinant A3G, ssDNA deamination FAM/TAMRA fluorescence; inhibition, % at 20 µM; 330,000 tested, 0.28% active; AID 493012, 2011;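 active means inhibition of at least 40% at 20 µM, with no more than 30% in the related APOBEC3A deaminase screen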
Target sequence (Q9HC16 whole entry, looked up): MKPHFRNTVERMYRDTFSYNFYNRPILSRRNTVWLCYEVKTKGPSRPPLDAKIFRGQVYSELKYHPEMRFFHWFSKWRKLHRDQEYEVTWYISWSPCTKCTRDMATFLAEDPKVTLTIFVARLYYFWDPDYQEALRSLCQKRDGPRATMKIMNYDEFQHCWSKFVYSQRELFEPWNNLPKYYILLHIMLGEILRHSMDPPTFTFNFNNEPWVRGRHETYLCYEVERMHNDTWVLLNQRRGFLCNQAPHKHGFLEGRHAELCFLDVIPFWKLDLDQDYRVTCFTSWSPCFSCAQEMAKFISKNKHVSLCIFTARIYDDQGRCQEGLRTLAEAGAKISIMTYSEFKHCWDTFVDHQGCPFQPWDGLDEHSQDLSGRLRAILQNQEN
Wnt bcat act: Wnt/beta-catenin pathway activators, primary screen, cell-based, plate reader, single point; Wnt/beta-catenin reporter cell assay, activator; activation, % at 9.35 µM; 300,000 tested, 1.2% active; in the data active means activation above about 30%, passing the limit was not always enough; inconclusive means no clear call, values can overlap the other calls
A number is an active result; i = inactive; ? = inconclusive; nt = not tested or not shown.

SMILES	PHOSPHO1 inh	APOBEC3A inh	esBAF inh	MITF act	APOBEC3G inh	Wnt bcat act
C=CCn1c(=O)c(C(=O)Nc2ccccc2C(=O)OCC)c(O)c2ccccc21	i	i	i	i	i	i
COc1ccc(NC(=O)Nc2ccc3c(c2)CC(=O)N([C@H](C)CO)C[C@@H](C)[C@@H](CN(C)S(=O)(=O)c2cccs2)O3)cc1	nt	nt	i	nt	nt	nt
CC(C)NC(=O)N(C)C[C@@H]1Oc2c(NS(=O)(=O)c3ccc(F)cc3)cccc2C(=O)N([C@H](C)CO)C[C@H]1C	nt	nt	i	nt	nt	nt
C=C(C)CNC(=O)c1ccc2nc(Cc3ccc(OC)cc3)oc2c1	i	i	66	nt	i	i
Oc1ccccc1-c1cc(-c2ccc(F)cc2)n[nH]1	i	i	i	i	i	53
COc1ccc(C(=O)Nc2cnc(NC(=O)c3cccs3)cc2C)cc1	i	i	46.9	i	i	i
COc1ccc(Cn2c(-c3ccc(Br)cc3)c[n+]3ccccc23)cc1	i	i	i	i	i	57.8
O=C(CSc1nnc(-c2ccccn2)o1)Nc1cccc(Cl)c1	i	i	65	nt	i	i
CCOC(=O)c1c(NC(=O)c2noc3c2CCCC3)sc(C)c1C	92	nt	nt	nt	nt	nt
Cc1ccc(C(=O)Nc2nnc(COCCO)s2)cc1	nt	nt	50	nt	nt	i
O=c1c2ccccc2sc2ccc(C#CC3(O)CCCCC3)cc12	nt	i	i	i	i	i
CC(=O)C(C)Oc1ccc2c3c(c(=O)oc2c1C)CCCC3 (stereo not given)	i	i	58	i	i	i
COc1ccc(CN(C)C[C@@H]2Oc3ccc(NC(=O)Cc4cn(C)c5ccccc45)cc3CC(=O)N([C@H](C)CO)C[C@H]2C)cc1	nt	nt	i	nt	nt	nt
C[C@H]1CN([C@@H](C)CO)S(=O)(=O)c2ccc(Br)cc2O[C@H]1CN(C)C(=O)C1CCCCC1	nt	nt	i	nt	nt	nt
CC(C)NC(=O)N(C)C[C@@H]1Oc2ccc(NC(=O)C3CCCCC3)cc2CC(=O)N([C@@H](C)CO)C[C@@H]1C	nt	nt	i	nt	nt	nt
O=C(COc1ccc2ccccc2c1Br)N1CCCCC1	i	i	76	i	i	nt
CCOC(=O)c1nn(-c2ccc(C)cc2)cc1O	i	i	i	i	i	nt
C=CCn1c(-c2ccoc2C)n[nH]c1=S	81	i	i	i	i	nt
O=C(/C=C/c1ccc(S(=O)(=O)N2CCOCC2)cc1)NC(=S)NCCCn1ccnc1	i	i	i	i	i	31.9
COc1ccccc1CN1[C@@H](CO)[C@@H]2c3ccccc3N(C(=O)C3CCCC3)C[C@@H]21	nt	nt	i	nt	nt	nt
Cc1ccc(S(=O)(=O)Nc2cccc3c2O[C@H](CN(C)C(=O)Nc2ccc(F)cc2)[C@@H](C)CN([C@@H](C)CO)C3=O)cc1	nt	nt	i	nt	nt	nt
CC(C)c1ccc(CN(C)C(=O)c2ccc(S(=O)(=O)NCc3ccco3)cc2)cc1	nt	i	i	nt	i	34
N/C(=N\OC(=O)c1cc(Cl)ccc1Cl)c1cccnc1	i	i	52	nt	i	nt
Cc1ccc2c(c1)sc1nc(=O)n(-c3ccc(Cl)c(Cl)c3)c(=O)n12	i	i	i	i	i	i
CC(=O)N(C)C[C@@H]1Oc2cc(C#Cc3ccc(F)cc3)ccc2S(=O)(=O)N([C@@H](C)CO)C[C@@H]1C	nt	nt	i	nt	nt	nt
SMILES	PHOSPHO1 inh	APOBEC3A inh	esBAF inh	MITF act	APOBEC3G inh	Wnt bcat act
COc1ccc(NC(=O)N(C)C[C@H]2Oc3ccc(NS(=O)(=O)c4cccs4)cc3CC(=O)N([C@H](C)CO)C[C@@H]2C)cc1	nt	nt	i	nt	nt	nt
Oc1csc(Cc2nc(-c3ccc(-c4ccccc4)cc3)cs2)n1	i	i	i	i	i	nt
CN1C(=O)c2cc(NC(=O)Cc3ccccc3)ccc2OC[C@H]2O[C@H](CC(=O)NC3CCC3)CC[C@@H]21	nt	nt	i	nt	nt	nt
CCN1CCN(C(=S)c2ccc(Cl)c(Cl)c2)CC1	95.0	i	i	nt	i	nt
COc1ccccc1NC(=S)NNC(=O)c1c(Cl)c(C)nn1C	i	i	nt	i	i	i
COc1ccccc1Nc1nc(N)nc(CSC(=S)N2CCCCC2)n1	i	i	nt	i	i	35
S=c1nc(C23CC4CC(CC(C4)C2)C3)[nH][nH]1	i	i	nt	i	i	i
O=C(Cn1nnc2ccccc21)OCC(=O)c1ccccc1	i	i	i	i	i	nt
COc1ccc(C(=O)Cc2ccccc2C(=O)O)cc1	nt	nt	nt	i	nt	i
CC(C)NC(=O)N(C)C[C@@H]1Oc2cc(C#CC(C)(C)O)ccc2S(=O)(=O)N([C@@H](C)CO)C[C@H]1C	nt	nt	i	nt	nt	nt
CCCC#Cc1cnc2c(c1)C(=O)N([C@@H](C)CO)C[C@@H](C)[C@H](CN(C)S(=O)(=O)c1cn(C)cn1)O2	nt	nt	i	nt	nt	nt
COc1ccc(OC)c(C(=O)COC(=O)c2ccccc2O)c1	i	i	42	nt	i	nt
CCn1c(CSCc2ccc(C)cc2)nnc1SCC(=O)NCc1ccccc1	i	i	i	i	i	nt
C[C@@H]1CN([C@H](C)CO)C(=O)Cc2cc(NS(=O)(=O)c3cn(C)cn3)ccc2O[C@H]1CN(C)C(=O)Nc1ccc(C(F)(F)F)cc1	nt	nt	i	nt	nt	nt
CCC(=O)N(C)C[C@@H]1Oc2ncc(-c3ccccc3C)cc2C(=O)N([C@H](C)CO)C[C@@H]1C	nt	nt	i	nt	nt	nt
OC(c1ccc(F)cc1)c1nc(/C=C/c2ccccc2)cs1 (stereo not given)	nt	nt	50	nt	nt	?
CC(C)C#Cc1ccc2c(c1)O[C@H](CN(C)S(C)(=O)=O)[C@@H](C)CN([C@@H](C)CO)S2(=O)=O	nt	nt	i	nt	nt	nt
Cc1ccc(CC(=O)O/N=C(\N)c2ccccn2)cc1	i	i	i	i	i	40.3
Cc1csc(Nc2ccc(Cl)cc2)n1	i	i	76	i	i	i
CNC(=O)CSc1ncnc2c1cnn2-c1ccccc1	i	i	nt	i	i	i
COc1ccc(NC(=O)/C=C/c2ccco2)cn1	i	i	44	118	i	?
O=C1c2ccccc2NC(c2ccccc2O)N1c1ccc(F)cc1 (stereo not given)	i	i	i	i	i	i
Cc1ccc(NC(=O)c2cc(-c3ccc(C)o3)nc3ccccc23)cc1	i	i	i	i	i	i
C[C@@H]1CN([C@H](C)CO)C(=O)Cc2cc(NS(=O)(=O)c3ccc(F)cc3)ccc2O[C@H]1CN(C)S(=O)(=O)c1ccccc1	nt	nt	i	nt	nt	nt
COCOCCn1cc(CN2CCS(=O)(=O)N(Cc3ccc(-c4ccc(Cl)cc4)cc3)C(CC(C)C)C2=O)nn1 (stereo not given)	nt	nt	i	nt	nt	i
O=C(COc1ccc(Cl)cc1Cl)NC1CCSC1=O (stereo not given)	i	i	i	94	i	nt
CN(C)c1ccc(C(=O)/C=C/c2ccccc2)cc1	i	i	68.2	?	i	nt
